# Results taken from PubChem BioAssay AID1259421 (Broad Institute, 2018).
# Several values for one entry are separate records, joined by “and”; a condition that tells them apart may be missing. Equal values may be shown once. Among all 6,400 compounds or so, about 610 (9.5%) were called active. No stated cut-off is given here; in the data, active means activity change below about -70%; inconclusive means no clear call, values can overlap the other calls; inactive means above that. For the sample, actives were picked, then their nearest neighbours and some compounds at random. The source holds several records for some structures; these can differ, active in one and inactive in another.
# Experiment: Toxoplasma gondii ME49Luc growth in HeLa cells, luciferase, no IFN-y, primary screen (AID 1259421)
# Details: T. gondii ME49Luc in HeLa, 72 h, stronger effect = lower value, concentration not given here
row,Structure (SMILES),"activity change, negative = inhibition"
1,Cc1ccc(/C=C2\C(=O)C3(C)CCC2C3(C)C)cc1 (stereo not drawn),2.27% (inactive)
2,Cc1cc(O)c(C=O)c2c1C(=O)Oc1c(C)c(O)c3c(c1O2)C(O)OC3=O (stereo not drawn),-75.6% (active)
3,CN(C)c1ccc(C(=O)NCCCCCCC(=O)NO)cc1,-59.9% (inactive) and -86.2% (active) and -94.9% (active)
4,Cc1cc(C)c(/C=C2\C(=O)Nc3ccccc32)[nH]1,12.4% (inactive) and 24.8% (inactive)
5,COc1ccccc1OCC(O)CNC(C)C (stereo not drawn),17.1% (inactive) and 3.92% (inactive)
6,CCCCNc1ncc(-c2ccc(CN3CCOCC3)cn2)c(NC2CCC(O)CC2)n1 (stereo not drawn),-67.2% (inactive)
7,O=C(CCCN1CCC(O)(c2cccc(C(F)(F)F)c2)CC1)c1ccc(F)cc1,30.3% (inactive)
8,O[C@H]([C@H](O)[C@@H]1CO1)[C@H]1CO1,5.39% (inactive)
9,CCCCCCCCCCCCCCCC(=O)OC(C)C,3.86% (inactive)
10,NCC[C@@H](O)C(=O)N[C@@H]1C[C@H](N)[C@@H](O[C@H]2O[C@H](CN)[C@@H](O)[C@H](O)[C@H]2O)[C@H](O)[C@H]1O[C@H]1O[C@H](CO)[C@@H](O)[C@H](N)C1O (stereo partly drawn),22.8% (inactive)
11,COc1cc([C@@H]2c3cc4c(cc3[C@H](O)[C@H]3COC(=O)[C@@H]23)OCO4)cc(OC)c1OC,-71% (active)
12,NC(COCc1ccccc1)C(=O)O (stereo not drawn),2.58% (inactive)
13,CC(C)S(=O)(=O)NC[C@H](C)c1ccc(-c2ccc(CCNS(C)(=O)=O)cc2)cc1,8.52% (inactive)
14,CC12C(=O)OC(=O)C1(C)C1CCC2O1 (stereo not drawn),-87.3% (active)
15,N[C@@H](CC(=O)Nc1ccc(Oc2cc(F)c(F)cc2Br)cc1)C(=O)O,7.4% (inactive)
16,CC(C)N(C[C@H]1O[C@@H](n2cnc3c(N)ncnc32)[C@H](O)[C@@H]1O)C1CC(CCc2nc3ccc(C(C)(C)C)cc3[nH]2)C1 (stereo partly drawn),8.46% (inactive) and -64.1% (inactive)
17,Cn1c(=O)n(-c2ccc(C(C)(C)C#N)cc2)c2c3cc(-c4cnc5ccccc5c4)ccc3ncc21,13.4% (inactive)
18,C[C@@H]1CN(CCCn2c3ccccc3c3ccccc32)C[C@H](C)N1,18.2% (inactive)
19,COC12CC(COC(=O)c3cncc(Br)c3)CN(C)C1Cc1cn(C)c3cccc2c13 (stereo not drawn),13.7% (inactive)
20,CN1C(=O)C[C@@H](C(=O)N[C@@H](Cc2cnc[nH]2)C(=O)N2CCC[C@H]2C(N)=O)NC1=O,-66.5% (inactive)
21,CC(C)(C)NCC(O)COc1ccc(NC(=O)NC2CCCCC2)cc1 (stereo not drawn),3.16% (inactive)
22,CN1[C@@H]2CC[C@@H]1CC(OC(c1ccccc1)c1ccccc1)C2 (stereo partly drawn),11.3% (inactive)
23,c1ccc(CNc2nc(NCc3ccccc3)c3ccccc3n2)cc1,-83.6% (active)
24,N[C@@H](CSCCCO)C(=O)O,9.56% (inactive) and 5.2% (inactive)
25,CN(C)Cc1c(C(=O)NCCOc2ccc(C(=O)NO)cc2)oc2ccccc12,-78.9% (active)

row,Structure (SMILES),"activity change, negative = inhibition"
1,Nc1[nH]nc2nc3ccccc3nc12,19.2% (inactive)
2,C[C@@H]1O[C@@H](O[C@@H]2[C@H](Oc3cc(O)c(C(=O)CCc4ccc(O)cc4)c(O)c3)O[C@H](CO)[C@@H](O)[C@@H]2O)[C@H](O)[C@H](O)[C@H]1O,5.31% (inactive)
3,CCC[C@@H]1C[C@@H](C(=O)N[C@@H](C2O[C@H](SC)[C@H](O)[C@@H](O)[C@H]2O)[C@H](C)Cl)N(C)C1 (stereo partly drawn),-0.424% (inactive)
4,CN(CCOc1ccc(NS(C)(=O)=O)cc1)CCc1ccc(NS(C)(=O)=O)cc1,-7.15% (inactive) and -5.58% (inactive)
5,COc1ccc(-c2cc(=O)c3c(O)c(OC)c(OC)c(OC)c3o2)cc1OC,-10.2% (inactive)
6,CO/N=C(/C(=O)N[C@@H]1C(=O)N2C(C(=O)OCOC(=O)C(C)(C)C)=C(/C=C/c3scnc3C)CS[C@H]12)c1csc(N)n1,2.91% (inactive)
7,C[C@H]1[C@H](C)CC[C@]2(C(=O)O)CC[C@]3(C)C(=CC[C@@H]4[C@@]5(C)CC[C@H](O)C(C)(C)[C@@H]5CC[C@]43C)[C@H]12,-76.6% (active)
8,Nc1nc(-c2ccccc2)c(Br)c(=O)[nH]1,3.15% (inactive)
9,NCCCC(N)(C(=O)O)C(F)F (stereo not drawn),7.14% (inactive)
10,COc1ccc(-c2oc3ccccc3c(=O)c2O)cc1OC,17.9% (inactive)
11,CC1=NN(c2ccc(C(=O)O)cc2)C(=O)/C1=C\c1ccc(-c2cc(C)c(C)cc2[N+](=O)[O-])o1,27.1% (inactive)
12,CNC(=O)[C@@H](c1ccccc1)N1CCc2cc(OC)c(OC)cc2[C@@H]1CCc1ccc(C(F)(F)F)cc1,7.93% (inactive)
13,O=C(O)COc1ccc(OCCNC[C@@H](O)COc2ccccc2)cc1,0.151% (inactive)
14,C[N+](C)(C)CCOP(=O)(O)OC[C@H](O)CO,7.52% (inactive)
15,Cc1[nH]c(C)c(Cl)c(=O)c1Cl,-1.17% (inactive) and -3.71% (inactive)
16,C[C@]12CCC(=O)C=C1CCC1C2C(=O)C[C@@]2(C)C1CC[C@]2(O)C(=O)CO (stereo partly drawn),-0.365% (inactive) and 6.68% (inactive)
17,CO[C@@]1(NC(=O)C2SC(=C(C(N)=O)C(=O)O)S2)C(=O)N2C(C(=O)O)=C(CSc3nnnn3C)CSC21 (stereo partly drawn),5.67% (inactive)
18,CC(CCC(=O)NCC(=O)O)C1CCC2C3CCC4CC(O)CCC4(C)C3CC(O)C12C (stereo not drawn),-5.76% (inactive)
19,CC(=O)OC1CCC2C3CCc4cc(O)ccc4C3CCC12C (stereo not drawn),1.9% (inactive)
20,C[C@]12CCC3c4ccc(O)cc4CCC3C1CC[C@@H]2O (stereo partly drawn),-87.4% (active)
21,CC[C@H](Nc1ncnc2nc[nH]c12)c1nc2cccc(F)c2c(=O)n1-c1ccccc1,0.609% (inactive)
22,N#C/C(=C\c1ccc(O)c(O)c1)C(=O)NC1CCC(CC2CCC(NC(=O)/C(C#N)=C/c3ccc(O)c(O)c3)CC2)CC1 (stereo not drawn),-83.2% (active)
23,COc1ccc(S(=O)(=O)Nc2nnc(CC(C)C)s2)cc1,16.5% (inactive)
24,NC(=O)C1CSSCCC(=O)NC(CCCCN=C(N)N)C(=O)NCC(=O)NC(CC(=O)O)C(=O)NC(Cc2c[nH]c3ccccc23)C(=O)N2CCCC2C(=O)N1 (stereo not drawn),1.76% (inactive)
25,CCOc1ccc(Cc2nccc3cc(OCC)c(OCC)cc23)cc1OCC,-67.8% (inactive) and -79.8% (active)

row,Structure (SMILES),"activity change, negative = inhibition"
1,COc1ccc(C(=O)Nc2c(Cl)cncc2Cl)cc1OC1CCCC1,3.75% (inactive)
2,CO/N=C(/C(=O)NC1C(=O)N2C(C(=O)O)=C(CSc3nc(=O)c(=O)[nH]n3C)CSC12)c1csc(N)n1 (stereo not drawn),-0.639% (inactive)
3,CCCCCCCCCCCCCCCCCCCCCC(=O)Nc1ccn([C@@H]2O[C@H](CO)[C@@H](O)[C@@H]2O)c(=O)n1,8.14% (inactive)
4,CO[C@@H]1[C@@H](O[C@@H]2O[C@H](C)[C@@H](O[C@H]3C[C@@](C)(OC(=O)CC(C)C)[C@@H](O)[C@H](C)O3)[C@H](N(C)C)[C@H]2O)[C@@H](CC=O)C[C@@H](C)[C@@H](O)/C=C/C=C/C[C@@H](C)OC(=O)C[C@H]1OC(C)=O,-10.6% (inactive)
5,N[C@@H](CSS(=O)(=O)O)C(=O)O,14.6% (inactive)
6,C=C1/C(=C\C=C2\CCC[C@]3(C)[C@@H]([C@H](C)CCCC(C)C)CC[C@@H]23)C[C@@H](O)C[C@@H]1O,-54.9% (inactive)
7,Nc1ncnc2nc(-c3ccc(N4CCOCC4)nc3)cc(-c3cccc(Br)c3)c12,-21.2% (inactive) and -9.62% (inactive)
8,O=C(NC1CCN(CCc2c[nH]c3ccccc23)CC1)c1ccccc1,10.9% (inactive)
9,COC(=O)N(C)c1c(N)nc(-c2nn(Cc3ccccc3F)c3ncccc23)nc1N,2.65% (inactive)
10,C[C@H](CCC(=O)NCC(=O)O)[C@H]1CCC2C3C(C[C@H](O)[C@@]21C)[C@@]1(C)CC[C@@H](O)CC1C[C@H]3O (stereo partly drawn),3.03% (inactive)
11,CO[C@H]1CC(O[C@@H]2/C(C)=C/C[C@@H]3C[C@@H](C[C@]4(CC[C@H](C)[C@@H](C5CCCCC5)O4)O3)OC(=O)[C@@H]3C=C(C)/C(=N/O)[C@H]4OC/C(=C\C=C\[C@@H]2C)[C@]43O)O[C@@H](C)C1O (stereo partly drawn),-64.5% (inactive) and -40.6% (inactive)
12,CO[C@@H]1[C@H](N(C)C(=O)c2ccccc2)C[C@H]2O[C@]1(C)n1c3ccccc3c3c4c(c5c6ccccc6n2c5c31)C(=O)NC4,-86.8% (active)
13,Cn1cc(C(=O)[C@@H]2CCc3nc[nH]c3C2)c2ccccc21,3.43% (inactive)
14,COc1cc(C(=O)NC2CCCNC2)cc(OC)c1OC (stereo not drawn),25.6% (inactive)
15,Nc1ncnc2c1ncn2C1OC(COP(=O)(O)O)C(O)C1O (stereo not drawn) (tested in a mixture with another compound),1.1% (inactive)
16,O=C1Nc2ccc(Br)cc2/C1=C/c1cc2c([nH]1)CCCC2,13.6% (inactive)
17,C[C@H]1CC2C([C@@H](O)C[C@@]3(C)C2CC[C@]3(O)C(=O)CO)[C@@]2(C)C=CC(=O)C=C12 (stereo partly drawn),5.02% (inactive)
18,CCCCCC(=O)O[C@]1(C(C)=O)CCC2C3CCC4=CC(=O)CC[C@]4(C)C3CC[C@@]21C (stereo partly drawn),-76.9% (active)
19,NC(N)=NCCN1CCCCCCC1,8.88% (inactive)
20,CC(C)(C)c1ccc(C(=O)CCCN2CCC(OC(c3ccccc3)c3ccccc3)CC2)cc1,-87.2% (active)
21,CC1(C)O[C@@H]2CC3C4C[C@H](F)C5=CC(=O)CC[C@]5(C)C4[C@@H](O)C[C@]3(C)[C@]2(C(=O)CO)O1 (stereo partly drawn),-1.03% (inactive) and -3% (inactive)
22,CN[C@@H]1C(OC2[C@H](O[C@H]3[C@H](O)[C@@H](O)[C@H](N=C(N)N)[C@@H](O)[C@@H]3N=C(N)N)OC(C)[C@]2(O)CO)OC(CO)C(O)C1O (stereo partly drawn),3.82% (inactive)
23,CN1CCCC1c1cccnc1 (stereo not drawn),24.1% (inactive)
